Source: PubChem BioAssay (NCATS)
Results filed as inconclusive are left out. Activity calls are given as the source filed them. The call rests on the fitted dose curve; in most records, active means well fitted curve in either direction with a large enough effect (not every such curve was filed as active); inconclusive means small, poorly fitted or top-dose-only effect, or another doubt; inactive means flat fitted curve, though single readings scatter.

Target: Mitogen-activated protein kinase 10 (Mus musculus) (UniProt Q61831)
Assay: JNK3 AlphaScreen Assay (AID 530);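 further: kinase came from lysate of stimulated human HepG2 cells; signal reports phosphorylation of biotinylated GST-cJun 1-79 at Ser73 with 10 µM ATP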
Details: JNK3 lysate, c-Jun phosphorylation; series mostly up to 57.1 µM; activity change, negative = inhibition: at the top concentration
Method in brief: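 Kinase buffer: 20 mM Tris-HCl pH 7.6, 10 mM MgCl2, 1 mM DTT, 0.1 mM Na3VO4, 0.01% Tween-20; ATP 10 uM. Substrate biotin-GST-cJun(1-79), enzyme from activated HepG2 lysates. Detection by Ser73 phospho-antibody AlphaScreen.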
On the % scale 0 is the no-effect control and ±100 the full control effect.

Activity change, negative = inhibition, inactive:
COc1ccc2nc3c(c([Si](C)(C)C(C)(C)C)c2c1)Cn1c-3cccc1=O 0.0305%, CC(C)(C)C(=O)NC(c1ccc(Cl)cc1)[C@]1(C)C[C@H]1C1CCCCC1 (stereo partly specified) 7.21%, S=C(Nc1ccccc1)Nc1ccccc1C#Cc1ccccc1 -23%, CCCC[C@@H]1C[C@H]1C(NC(=O)c1ccccc1)c1ccc(Cl)cc1 (stereo partly specified) 13.3%, CCCC[C@@H]1C[C@H]1C(NC(=O)c1cccs1)c1ccccc1C(F)(F)F (stereo partly specified) 16.7%, CCCC[C@@H]1C[C@H]1C(NC(=O)c1ccco1)c1ccc(-c2ccccc2)cc1 (stereo partly specified) 6.83%, COC(=O)[C@@]1(Cc2ccc(OC)cc2)[C@@H]2C(=CC(=O)[C@H]2CC(=O)C(=O)N2CCCC2)CN1C(=O)c1ccccc1 -6.89%, CCCC[C@H]1C[C@@H]1[C@@H]1N(P(=O)(c2ccccc2)c2ccccc2)[C@](CO)(c2ccccc2)CC12CC2 -6.46%, C[C@@]1(C(NC(=O)c2cccs2)c2ccc(-c3ccccc3)cc2)C[C@H]1C1CCCCC1 (stereo partly specified) 1.46%, CCCCc1c2ccccc2nc2[nH]c3ccccc3c12 4.56%, CC(C)c1cccc2nc3c(c(C(C)(C)C)c12)Cn1c-3cccc1=O 21.3%, CC(C)c1cccc2cc3c(nc12)-c1cccc(=O)n1C3 24.7%, c1ccc(-c2c3ccccc3nc3[nH]c4ccccc4c23)cc1 -27%, CNC(=O)[C@H](C)[C@@H]1C[C@@]1(C)[C@@H](NC(=O)OCc1ccccc1)c1ccccc1 5.12%, CCC/C=C(\CCC)C(NC(=O)c1ccccc1)c1ccccc1 (stereo unspecified) -2.33%, COc1cc2nc3c(c([Si](C)(C)C(C)(C)C)c2cc1OC)Cn1c-3cccc1=O 6.29%
